Activity calls are given as the source filed them. The calls were made as follows: active = hit-call score of the fitted dose curve at least 0.9, where 1 is the maximum; inactive = score below 0.9.
How the values were obtained:
Settings in all cases: mRNA level, 48 h; actives raise or lower the signal
[1] = read-out: CFLAR gene, CFLAR (gene 8837); test: LTEA_HepaRG_CFLAR: Life Technologies and Expression Analysis (LTEA) Assay for CFLAR gene using HepaRG (AID 2283455)
Method in brief: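 HepaRG, 48 h exposure, 8-pt conc-response (100 uM top, half-log), 0.5% DMSO vehicle, duplicates. CFLAR expression by qRT-PCR; ACTB/GAPDH/POLR2A normalization; gain or loss fit vs DMSO baseline.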

[2] = read-out: Forkhead box O1 (FOXO1), FOXO1 (gene 2308); test: LTEA_HepaRG_FOXO1: Life Technologies and Expression Analysis (LTEA) Assay for Forkhead box O1 (FOXO1) using HepaRG (AID 2283456)
Method in brief: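 Readout is FOXO1 transcript level by multiplexed qRT-PCR against three housekeeping genes, curve-fitted in both directions relative to 0.5% DMSO vehicle. Human HepaRG cultures received chemicals for 48 h, up to 100 uM in half-log steps.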

[3] = read-out: growth arrest and DNA damage 45 (GADD45A), GADD45A (gene 1647); test: LTEA_HepaRG_GADD45A: Life Technologies and Expression Analysis (LTEA) Assay for growth arrest and DNA damage 45 (GADD45A) using HepaRG (AID 2283458)
Method in brief: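 Differentiated HepaRG cells were exposed in duplicate for 48 h in serum-free induction medium to 8-point half-log concentrations up to 100 uM in 0.5% DMSO. GADD45A mRNA was measured by TaqMan qRT-PCR, normalized to ACTB, GAPDH and POLR2A, with bidirectional fitting versus DMSO.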

[4] = read-out: Forkhead box O3 (FOXO3), FOXO3 (gene 2309); test: LTEA_HepaRG_FOXO3: Life Technologies and Expression Analysis (LTEA) Assay for Forkhead box O3 (FOXO3) using HepaRG (AID 2283459)
Method in brief: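 HepaRG, 48 h post-dose; 8 conc., half-log from 100 uM, 0.5% DMSO, duplicates; serum-free induction medium. Readout: FOXO3 mRNA, TaqMan qRT-PCR, housekeeping-normalized. Bidirectional curve fit vs DMSO baseline.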

[5] = read-out: ABC Transporter (ABCB1), ABCB1 (gene 5243); test: LTEA_HepaRG_ABCB1: Life Technologies and Expression Analysis (LTEA) Assay for ABC Transporter (ABCB1) using HepaRG (AID 2283460)
Method in brief: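 Expression of ABCB1 was quantified by qRT-PCR against three housekeeping genes after human HepaRG cultures received test chemicals for 48 hours. Concentrations spanned eight half-log steps topping at 100 uM in 0.5% DMSO; gain or loss of signal was fitted relative to vehicle.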

[6] = read-out: growth arrest and DNA damage 45 (GADD45B), GADD45B (gene 4616); test: LTEA_HepaRG_GADD45B: Life Technologies and Expression Analysis (LTEA) Assay for growth arrest and DNA damage 45 (GADD45B) using HepaRG (AID 2283461)
Method in brief: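 Values are bidirectional concentration-response fits against 0.5% DMSO controls. Underlying data: qRT-PCR mRNA levels in human HepaRG liver cells treated 48 h in serum-free induction medium, eight concentrations topping at 100 uM.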

[7] = read-out: ABC Transporter (ABCC3), ABCC3 (gene 8714); test: LTEA_HepaRG_ABCC3: Life Technologies and Expression Analysis (LTEA) Assay for ABC Transporter (ABCC3) using HepaRG (AID 2283462)
Method in brief: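 Differentiated HepaRG liver cells receive test chemicals at eight concentrations (max 100 uM) for 48 h. Expression of ABCC3 is quantified by qRT-PCR against ACTB, GAPDH and POLR2A, and activity is fitted in both directions against the DMSO control.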

[8] = read-out: ABC Transporter (ABCB11), ABCB11 (gene 8647); test: LTEA_HepaRG_ABCB11: Life Technologies and Expression Analysis (LTEA) Assay for ABC Transporter (ABCB11) using HepaRG (AID 2283463)
Method in brief: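 ABCB11 transcript levels are read by Fluidigm TaqMan qRT-PCR after 48 h chemical treatment of human HepaRG cells. Concentrations span 100 uM downward in half-log steps with 0.5% DMSO; gain or loss is fitted against DMSO controls.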

[9] = read-out: ABC Transporter (ABCC2), ABCC2 (gene 1244); test: LTEA_HepaRG_ABCC2: Life Technologies and Expression Analysis (LTEA) Assay for ABC Transporter (ABCC2) using HepaRG (AID 2283464)
Method in brief: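 Gene expression of ABCC2 was determined by qRT-PCR in HepaRG cells exposed 48 h to chemicals (highest 100 uM, half-log dilutions). Activity was fitted in both directions relative to 0.5% DMSO vehicle.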

[10] = read-out: Broad substrate specificity ATP-binding cassette transporter ABCG2 (Homo sapiens) (UniProt Q9UNQ0); test: LTEA_HepaRG_ABCG2: Life Technologies and Expression Analysis (LTEA) Assay for ABC Transporter (ABCG2) using HepaRG (AID 2283465)
Method in brief: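 Read-out is ABCG2 mRNA induction or loss quantified by qRT-PCR after 48 h chemical treatment of human HepaRG cells, normalized to three housekeeping genes. Concentrations reached 100 uM top in half-log steps; fitting was bidirectional against 0.5% DMSO.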

[11] = read-out: ATP-citrate lyase (ACLY), ACLY (gene 47); test: LTEA_HepaRG_ACLY: Life Technologies and Expression Analysis (LTEA) Assay for ATP-citrate lyase (ACLY) using HepaRG (AID 2283466)
Method in brief: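 HepaRG, 48 h exposure, 8-pt half-log dilutions (top 100 uM), 0.5% DMSO. Readout: ACLY mRNA, TaqMan qRT-PCR, housekeeping-normalized (ACTB/GAPDH/POLR2A). Bidirectional curve fit vs DMSO.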

[12] = read-out: Peroxisomal acyl-coenzyme A oxidase 1 (ACOX1) gene, ACOX1 (gene 51); test: LTEA_HepaRG_ACOX1: Life Technologies and Expression Analysis (LTEA) Assay for Peroxisomal acyl-coenzyme A oxidase 1 (ACOX1) gene using HepaRG (AID 2283467)
Method in brief: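 Measured by qRT-PCR against three housekeeping genes: ACOX1 transcript change in human HepaRG cells after 48 h dosing. Concentrations ran up to 100 uM in half-log steps. Curves were fitted bidirectionally relative to 0.5% DMSO.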

[13] = read-out: Alkaline Phosphatase, Placental (ALPP) gene, ALPP (gene 250); test: LTEA_HepaRG_ALPP: Life Technologies and Expression Analysis (LTEA) Assay for Alkaline Phosphatase, Placental (ALPP) gene using HepaRG (AID 2283468)
Method in brief: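 Expression of ALPP was quantified by qRT-PCR against three housekeeping genes in human HepaRG cultures treated for 48 h with an eight-point concentration series up to 100 uM. Activity in either direction was fitted relative to 0.5% DMSO.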

[14] = read-out: Bcl-2 (BAD) gene, BAD (gene 572); test: LTEA_HepaRG_BAD: Life Technologies and Expression Analysis (LTEA) Assay for Bcl-2 (BAD) gene using HepaRG (AID 2283469)
Method in brief: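 BAD transcript change, measured by qRT-PCR against three housekeeping genes and fitted in both directions relative to 0.5% DMSO, after 48 h chemical treatment of human HepaRG liver cells at concentrations up to 100 uM.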

[15] = read-out: Bcl-2 (BAX) gene, BAX (gene 581); test: LTEA_HepaRG_BAX: Life Technologies and Expression Analysis (LTEA) Assay for Bcl-2 (BAX) gene using HepaRG (AID 2283470)
Method in brief: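 Differentiated human HepaRG cells, plated 48 h then switched to serum-free induction medium, were exposed 48 h to 8 half-log concentrations up to 100 uM in 0.5% DMSO; BAX mRNA measured by qRT-PCR, normalized to ACTB, GAPDH, POLR2A.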

[16] = read-out: adenosine kinase (ADK) gene, ADK (gene 132); test: LTEA_HepaRG_ADK: Life Technologies and Expression Analysis (LTEA) Assay for adenosine kinase (ADK) gene using HepaRG (AID 2283471)
Method in brief: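 Read-out is ADK transcript level measured by qRT-PCR and normalised to three housekeeping genes. Cells are human HepaRG, dosed for 48 h at up to 100 uM in 0.5% DMSO. Gain or loss of signal is fitted against DMSO controls.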

[17] = read-out: Alpha-fetoprotein (AFP) gene, AFP (gene 174); test: LTEA_HepaRG_AFP: Life Technologies and Expression Analysis (LTEA) Assay for Alpha-fetoprotein (AFP) gene using HepaRG (AID 2283472)
Method in brief: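 Human HepaRG cells plated 48 h, then switched to serum-free induction medium and exposed in duplicate for 48 h to 8-point half-log series from 100 uM in 0.5% DMSO. AFP mRNA by qRT-PCR, normalized to ACTB, GAPDH, POLR2A; bidirectional fit versus DMSO.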

BCL2L11 (gene 10018) = test: LTEA_HepaRG_BCL2L11: Life Technologies and Expression Analysis (LTEA) Assay for Bcl-2 (BCL2L11) gene using HepaRG (AID 2283473)
Method in brief: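 Cells were plated, cultured 48 h, switched to serum-free induction medium, then dosed in duplicate for 48 h at eight half-log concentrations up to 100 uM. Lysates underwent RNA isolation and TaqMan qRT-PCR; gain or loss versus DMSO was fitted.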

[18] = read-out: Apolipoprotein A-V (APOA5) gene, APOA5 (gene 116519); test: LTEA_HepaRG_APOA5: Life Technologies and Expression Analysis (LTEA) Assay for Apolipoprotein A-V (APOA5) gene using HepaRG (AID 2283474)
Method in brief: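 Human liver HepaRG cells are treated 48 h with test chemicals (100 uM top, half-log dilutions, 0.5% DMSO). APOA5 mRNA induction or loss is measured by qRT-PCR relative to vehicle.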

[19] = read-out: Apoptosis regulator Bcl-2 (Homo sapiens) (UniProt P10415); test: LTEA_HepaRG_BCL2: Life Technologies and Expression Analysis (LTEA) Assay for Bcl-2 gene using HepaRG (AID 2283475)
Method in brief: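 Differentiated HepaRG cells in serum-free induction medium were exposed for 48 h to eight half-log concentrations up to 100 uM in 0.5% DMSO, in duplicate. BCL2 mRNA was quantified by TaqMan qRT-PCR normalised to ACTB, GAPDH and POLR2A, with bidirectional fitting versus DMSO.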

Measured: outcome

Sequence of Broad substrate specificity ATP-binding cassette transporter ABCG2 (Homo sapiens) (Q9UNQ0 whole entry, looked up): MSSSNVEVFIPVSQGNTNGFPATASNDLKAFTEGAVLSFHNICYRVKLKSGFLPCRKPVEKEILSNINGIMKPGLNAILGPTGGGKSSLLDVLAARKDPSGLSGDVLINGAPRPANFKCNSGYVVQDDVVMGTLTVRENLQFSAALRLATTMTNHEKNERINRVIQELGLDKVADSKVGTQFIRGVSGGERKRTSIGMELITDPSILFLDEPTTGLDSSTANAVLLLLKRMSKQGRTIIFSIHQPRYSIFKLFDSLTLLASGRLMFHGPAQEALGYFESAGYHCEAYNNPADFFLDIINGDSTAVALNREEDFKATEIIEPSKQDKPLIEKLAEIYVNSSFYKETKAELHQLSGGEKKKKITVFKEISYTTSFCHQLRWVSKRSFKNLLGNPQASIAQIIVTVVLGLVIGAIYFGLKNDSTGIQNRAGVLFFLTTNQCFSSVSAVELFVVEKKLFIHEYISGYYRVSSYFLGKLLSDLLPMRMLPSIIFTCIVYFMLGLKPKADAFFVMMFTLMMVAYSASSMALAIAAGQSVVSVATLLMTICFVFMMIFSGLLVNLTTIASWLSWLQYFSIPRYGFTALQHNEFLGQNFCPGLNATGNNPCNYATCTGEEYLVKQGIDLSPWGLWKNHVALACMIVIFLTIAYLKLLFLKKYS
Sequence of Apoptosis regulator Bcl-2 (Homo sapiens) (P10415 whole entry, looked up): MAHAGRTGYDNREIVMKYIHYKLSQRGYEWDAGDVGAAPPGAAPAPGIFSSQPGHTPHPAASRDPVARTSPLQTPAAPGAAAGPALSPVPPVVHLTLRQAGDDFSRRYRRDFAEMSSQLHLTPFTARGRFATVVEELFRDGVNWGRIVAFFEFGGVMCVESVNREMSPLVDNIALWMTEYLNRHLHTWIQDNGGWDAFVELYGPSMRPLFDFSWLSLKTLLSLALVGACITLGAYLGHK

O=C(CCl)c1ccccc1
inactive: [1] | [2] | [3] | [4] | [5] | [6] | [7] | [8] | [9] | [10] | [11] | [12] | [13] | [14] | [15] | [16] | [17] | BCL2L11 (gene 10018) | [18] | [19]

N#CCCCCC#N
inactive: [1] | [2] | [3] | [4] | [5] | [6] | [7] | [8] | [9] | [10] | [11] | [12] | [13] | [14] | [15] | [16] | [17] | BCL2L11 (gene 10018) | [18] | [19]

O=[N+]([O-])c1ccc(Cl)cc1
inactive: [1] | [2] | [3] | [4] | [5] | [6] | [7] | [8] | [9] | [10] | [11] | [12] | [13] | [14] | [15] | [16] | [17] | BCL2L11 (gene 10018) | [18] | [19]

Reference: PubChem BioAssay (EPA / NIEHS)
